From PubChem BioAssay (NCI)
Compounds without any hit were thinned out: in the full panel of roughly 83,000, 20% have a hit.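 Growth was measured after 48 h exposure to one concentration of compound in 96-well plates. Values under 10 count as active.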 Unmarked numbers belong to inactive results. Active and inactive are the calls of the source.

test system: HL-60(TB) leukemia; assay: NCI-60 one-dose screen, 48 h (100 = growth as untreated, 0 = no growth, -100 = all killed); conditions: 10 µM unless noted

Point of comparison: CCOC(=O)C1=C(C)NC(=O)NC1c1c(Cl)n(CCCl)c2ccccc12 (stereo not given), growth 117%. Against it:
- CCC(C)NCc1ccccc1 (stereo not given) — lower, 94.6%
- O=C(CCCn1c(=O)c2sc3ccccc3c2n2nnc(-c3ccccc3)c12)NCCc1cnc[nH]1 — lower, 82.9%
- C=CC(=O)N1CC2(CC(n3nc(-c4ccc(Oc5ccccc5)cc4)c4c(N)ncnc43)C2)C1 — lower, 62.3%
- CCOC(=O)c1c2c(n3cccc(Cl)c13)C(=O)c1ncccc1C2=O — lower, 34%
- Cc1ccc(S(=O)(=O)N(CC[C@@H]2C[C@H]2c2cc3ccccc3o2)C(=O)NC2CCCCC2)cc1 — lower, 105%
- CC(=O)c1ccc2c(c1)CCN2 — lower, 106%
- Cc1cc2c(c(C)n1)CN(C(=O)Nc1nc(-c3cncs3)ccc1N)C2 — higher, 139%
- Clc1ccc(-c2nnc(Cn3ccnc3)o2)cc1 — lower, 93.8%
- O=S(=O)(NCCNc1cc(-c2cn(-c3ccccc3)nc2-c2ccccc2)ccn1)c1ccc(F)cc1 — lower, 69.9%
- O=C(O)c1ccc(-n2cc(/C=N/Nc3ccc(Cl)cc3)c(-c3ccc(F)c(F)c3)n2)cc1 — lower, 27.1%
- CCC(CC(C)C)Nc1ccc(NC(CC)CC(C)C)cc1 (stereo not given) — lower, 35.3%
- NC(=O)C(O)(c1ccccc1)c1ccccc1 — lower, 99%
- COc1cc2c(cc1OCCCCCn1c(-c3ccc(OCc4ccccc4)cc3)nc3cc(N4CCOCC4)ccc31)N=C[C@@H]1CCCN1C2=O — lower, 12.7%
- COC(=O)c1c[nH]c2cc(OC(C)C)c(OC(C)C)cc2c1=O — lower, 106%
- COC(=O)/C=C1/CCC2C3CCC4=CC(=O)C(Br)CC4(C)C3C(=O)CC12C (stereo not given) — lower, 75.1%
- Cc1ccc(N)cc1CN1C(=O)c2ccccc2C1=O — lower, 107%
- Cc1cc([N+](=O)[O-])ccc1NC(=O)c1ccc2c(c1)nc(-c1ccccc1)n2C1CCCCC1 — lower, 64.7%
- O=C(Nc1ccccc1)OCC1OCOC(COC(=O)Nc2ccccc2)C1OC(=O)Nc1ccccc1 (stereo not given) — higher, 122%
- S=C=Nc1ccc(N2CCOCC2)cc1 — lower, 103%
- Clc1cc(Cl)cc(N2N=C(c3cccc(Nc4ccncc4)c3)CC2c2ccc(Br)cc2)c1 (stereo not given) — lower, 17.3%
- C=C(CNCCO)[C@@H]1CC[C@]2(CO)CC[C@]3(C)[C@H](CC[C@@H]4[C@@]5(C)CCC(N)C(C)(C)[C@@H]5CC[C@]43C)[C@@H]12 (stereo not given in full) — lower, 32.4%
- c1ccc2c(-c3nc(N4CCOCC4)c4c5c(sc4n3)CCCCCC5)cccc2c1 — lower, 114%
- O=C(Nc1ccccc1O)c1ccc(CNC(=O)c2sccc2Nc2ccnc(C(F)(F)F)c2)cc1 — lower, 25.2%
- CSc1nc(N)c(N=Nc2ccc(S(=O)(=O)Nc3nnc(C)s3)cc2)c(=O)[nH]1 — lower, 90.4%
- CCN(CC)c1ccc2cc(C(Nc3ccc(Br)c(C(F)(F)F)c3)c3nnnn3C(C)(C)C)c(=O)oc2c1 (stereo not given) — lower, 93%
- COc1cc(C2CC(c3ccc(Cl)cc3)=NN2C=O)ccc1Oc1ccnc2cc(Cl)ccc12 (stereo not given) — lower, 85.9%
- COc1cc2cc3cc4cc(OC)c(OC)cc4c(C)[n+]3cc2cc1OC (tested in a mixture with another compound) — lower, 33%
- COC(=O)/C=C1\SC(=Nc2ccc(F)cc2)N(CCc2c[nH]c3ccccc23)C1=O — lower, 73.7%

Cc1cc(Nc2nc(SCc3ccc(C(=O)Nc4ccc(F)cc4N)cc3)nn3cccc23)n[nH]1 was tested, and the growth was -26.4% (active).
In the case of O=c1oc2ccc(F)cc2c(=O)n1-c1ccc(I)cc1F, the growth is reported as -42.8% (active).
With Oc1c(CN2CCCC2)cc(COCc2ccc(Br)cc2)c2cccnc12 the growth was -9.34% (active).
With Cc1ccc(C2=NN(c3ccc(S(=O)(=O)NC(=O)NCc4ccccc4)cc3)C(c3ccc(N(C)C)cc3)C2)c(C)c1 (stereo not given) the growth was -1.6% (active).
O=c1oc2ccc(F)cc2c(=O)n1-c1ccc(Br)cc1F was tested, and the growth was -45.3% (active).
O=C(Nc1ccc([N+](=O)[O-])cc1)c1cc2ccccc2cc1O was tested, and the growth was -16.7% (active).
For CN(C)c1ccc(/C=N/N=C(\C#N)[S][Sn]([Cl])([c]2ccccc2)[c]2ccccc2)cc1, the growth was 0.861% (active).
With O=C1Nc2ccccc2/C1=C/C(=N/c1nnc(-c2ccc(Cl)cc2)s1)c1ccccc1 the growth was -31.8% (active).
With O=C(Nc1ncc(Cc2ccccc2)s1)c1ccc2c(c1)OCCO2 the growth was -48.6% (active).
With CCCCN(CCCC)c1cc(C(=O)CCCCCN)c2ccccc2n1 the growth was -67.9% (active).
With CS(=O)(=O)Nc1ccc(Nc2c3ccccc3nc3cc(Cl)ccc23)cc1 the growth was -1.97% (active).
